This is a sample that favours compounds with a hit; in the whole collection about 8.5% have one here.
NPSR antag = qHTS Assay for Antagonists of the Neuropeptide S Receptor: cAMP Signal Transduction. AID 1461, 2008. Potency, µM (top dose mostly 38.3 µM), actives largely listed as inhibitors. Q6W5P4. 220,000 compounds, 1% hits. CHO-NPSR cells, cAMP TR-FRET, antagonist mode; also: nearly all actives have a fitted effect of over 50% in size
Target sequence (Q6W5P4 whole entry, looked up): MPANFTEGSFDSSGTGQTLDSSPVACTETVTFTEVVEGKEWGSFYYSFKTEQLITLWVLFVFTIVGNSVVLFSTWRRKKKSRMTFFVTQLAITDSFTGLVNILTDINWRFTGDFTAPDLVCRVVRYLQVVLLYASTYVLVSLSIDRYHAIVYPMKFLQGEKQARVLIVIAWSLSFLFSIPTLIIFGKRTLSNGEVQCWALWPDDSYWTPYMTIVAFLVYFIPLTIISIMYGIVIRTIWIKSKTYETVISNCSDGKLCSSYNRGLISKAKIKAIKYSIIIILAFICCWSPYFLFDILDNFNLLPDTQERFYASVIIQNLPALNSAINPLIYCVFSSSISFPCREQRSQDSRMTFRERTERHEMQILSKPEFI
RGS12 GoLoco inh = qHTS Assay for Inhibitors of RGS12 GoLoco Motif Activity (Red Fluorophore). 230,000 compounds, 0.44% hits. Gai1:RGS12 GoLoco peptide FP, rhodamine, 10 min. AID 880, 2007. Potency, µM (highest dose often 61.6 µM), actives largely listed as inhibitors; active = well fitted inhibition curve with a large enough effect, not every such curve was filed as active; inactive = no such curve, though single readings can be large or run the other way; also: nearly all actives have a fitted effect of over 30% in size
Target sequence (P63096 whole entry, looked up): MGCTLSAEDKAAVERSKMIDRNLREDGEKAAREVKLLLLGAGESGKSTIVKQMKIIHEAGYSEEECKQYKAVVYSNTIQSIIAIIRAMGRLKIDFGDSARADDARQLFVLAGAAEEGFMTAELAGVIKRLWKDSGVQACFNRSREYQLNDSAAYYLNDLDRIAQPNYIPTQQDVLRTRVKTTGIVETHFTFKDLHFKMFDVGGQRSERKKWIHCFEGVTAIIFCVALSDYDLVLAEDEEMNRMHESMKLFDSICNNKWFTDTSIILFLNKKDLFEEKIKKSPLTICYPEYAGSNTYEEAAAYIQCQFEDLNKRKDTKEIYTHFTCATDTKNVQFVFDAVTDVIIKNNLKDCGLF
FBPA coupling cs = qHTS Assay for Inhibitors of Fructose-1,6-bisphosphate Aldolase from Giardia Lamblia: Coupling assay counterscreen. coupling enzyme system counterscreen, AmpLite Red fluorescence. activity change, negative = inhibition, % at 58.2 µM, hits read low. 290,000 compounds, 0.67% hits; in the data active = activity change below about -30%
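Fluorescence at 525 nm excitation and 598 nm emission measured inhibition of the coupled detection system without aldolase. Compounds (at 57.5 uM final) were preincubated 10 min at room temperature with coupling enzyme reagent before a 20 min substrate/AmpLite Red step.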
Sfp inh = qHTS Assay for Inhibitors of Bacillus subtilis Sfp phosphopantetheinyl transferase (PPTase); Potency, µM, hits mostly inhibitors; AID 1490, 2009; 310,000 compounds, 3.5% hits; Biochemical Sfp PPTase activity, qHTS; 4'-phosphopantetheinyl transferase ffp (Bacillus subtilis), Q9F4F7;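 also: the enzyme is Sfp with the accession as filed and its product quenches rhodamine fluorescence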
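Sfp 15 nM + cpd, 15 min RT; start w/ rhodamine-CoA 5 uM, BHQ-2-YbbR 12.5 uM (final); 50 mM Hepes pH 7.6, 10 mM MgCl2, 0.01% NP-40, 0.01% BSA; read 525/598 nm at 0 and 30 min.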
KDM4E inh = qHTS Assay for Inhibitors of Human Jumonji Domain Containing 2E (JMJD2E); JMJD2E catalytic domain, FDH-coupled NADH fluorescence (FDH is formaldehyde dehydrogenase); 230,000 compounds, 1.6% hits; Lysine-specific demethylase 4E (Homo sapiens), B2RXH2; AID 2147, 2009; Potency, µM (top dose mostly 57.1 µM), actives largely listed as inhibitors; active = well fitted inhibition curve with a large enough effect, not every such curve was filed as active; inconclusive = small, poorly fitted or top-dose-only effect, or another doubt; inactive = no such curve, though single readings can be large or run the other way; also: nearly all actives have a fitted effect of over 50% in size
ALDH1A1 block = qHTS Assay for Inhibitors of Aldehyde Dehydrogenase 1 (ALDH1A1); Aldehyde dehydrogenase 1A1 (Homo sapiens), P00352; AID 1030, 2008; Potency, µM (highest dose often 75.3 µM), usual class: inhibitors; 220,000 compounds, 7.3% hits; Purified ALDH1A1, NADH fluorescence, propionaldehyde substrate; active = well fitted inhibition curve with a large enough effect, not every such curve was filed as active; inconclusive = small, poorly fitted or top-dose-only effect, or another doubt; inactive = no such curve, though single readings can be large or run the other way
Hits are given with their value; n = inactive; u = inconclusive; x = no result shown; ! = a repeat was not active; [ ] = remark or other dose. Unless noted, calls follow the shape of the dose curve; as a rule, active = well fitted curve in the direction sought with a large enough effect; inconclusive = small, poorly fitted or top-dose-only effect, or another doubt; inactive = no such curve, though single readings can be large; an effect the other way counts as inactive or inconclusive.

SMILES | NPSR antag | RGS12 GoLoco inh | FBPA coupling cs | Sfp inh | KDM4E inh | ALDH1A1 block
Cc1cccc(NC(=O)CSc2nnc(-c3ccco3)c(-c3ccco3)n2)c1 | n | n | n | 7.94µM | n | 7.94µM
Cc1cc(NC(=O)CCN2C(=O)/C(=C\c3ccccc3Cl)SC2=S)no1 | n | n | n | 50µM | n | n
CO/N=C/NC(=O)c1c(OC)ccnc1Oc1cccc(C(F)(F)F)c1 | n | n | n | n | n | n
COC(=O)c1sccc1NC(=S)N1CCC(C)CC1 | n | n | n | n | n | 20µM
CC(=O)Nc1cccc(NC(=S)Nc2ccc(F)c(Cl)c2)c1 | n | n | n | 35µM | n | u
CCN(CC(=O)NCc1ccc(F)cc1)C(=O)CN1CCN(c2cc(Cl)ccc2C)CC1 | x | x | n | n | x | x
CN(C)CCN(Cc1ccccc1)c1ccccn1 | n | n | n | n | 31.6µM! | n
O=c1[nH]c(/C(=N\O)c2ccccc2)no1 | u | n | n | n | n | 24µM
S=C(NCCCN1CCOCC1)Nc1ccc(-c2nc3ccccc3[nH]2)cc1 | n | n | n | 35µM | u | u
NC1=NC(=O)/C(=C\c2ccco2)S1 | n | n | n | 35.5µM | 22.4µM | x
COc1ccc(C(C)=O)cc1COC(=O)c1cc(C)oc1C | n | n | n | n | n | 18µM
CC(C)Cc1nnc(NC(=O)CSc2ccccn2)s1 | n | n | n | 45µM | n | u
CNC(=O)/C=C1\NC(C)(C)Cc2ccccc21 | n | n | n | 50µM | n | n
S=c1[nH]ccn1-c1cccc(Cl)c1 | n | n | n | n | n | n
Cc1nccn1-c1ccc(C=O)cc1 | n | n | n | n | n | 20µM
Cc1noc(C)c1COC(=O)c1ccc2c(c1)S(=O)(=O)c1ccccc1C2=O | n | n | n | n | n | 13µM
Cc1c(F)cccc1NS(=O)(=O)c1ccc2c(c1)NC(=O)CO2 | n | n | n | n | n | n
Cn1cnc(S(=O)(=O)N2CCN(C(c3ccccc3)c3ccccc3)CC2)c1 | x | x | n | n | x | x
S=C(NCCCN1CCOCC1)Nc1ccc(Nc2ccccc2)cc1 | n | n | n | n | n | u
CCOC(=O)c1c(C)[nH]c(C(=O)OC)c1CCC(=O)OC | n | n | n | n | n | n
CS/C(=N\S(=O)(=O)c1cccs1)NC(=O)CSc1nc2ccccc2s1 | n | n | n | u | n | 28µM
CCN1C(=O)[C@H]2[C@@H]3[C@H](O)C=CC(=O)[C@H]3CC[C@H]2C1=O | x | x | n | n | x | 3.16µM
CCCCCCCCCCCCCCCC[N+](C)(C)Cc1ccccc1 | x | x | x | 45µM | x | x
O=C(CN1C(=O)NC2(CCCCC2)C1=O)NC1CCCc2ccccc21 (stereo not given) | n | n | n | n | n | n
CCOC(=O)c1ccc(NC(=S)NCCCN2CCCC2=O)cc1 | n | n | n | n | n | 0.032µM
SMILES | NPSR antag | RGS12 GoLoco inh | FBPA coupling cs | Sfp inh | KDM4E inh | ALDH1A1 block
CC(C)Cc1cc(C(=O)Nc2sc3c(c2C#N)CCC3)no1 | n | n | n | 56µM | n | 22µM
Cc1ccc(Cn2nc(C)c(NC(=O)CCCn3nc(C)c([N+](=O)[O-])c3C)c2C)cc1 | n | n | n | n | n | n
O=C(NCc1cccs1)C1CCC(CNS(=O)(=O)c2ccccc2)CC1 (stereo not given) | n | n | n | n | n | 5.01µM
O=C(NC1CCCC1)c1ccc2nc[nH]c2c1 | n | n | n | n | n | n
Cc1[nH]c2ccccc2c1C(=O)CN1CCN(c2ccc(Cl)cc2)CC1 | x | x | n | n | x | x
CCOC(=O)C1=C(CS(=O)(=O)c2ccccc2)NC(=O)NC1c1cc(OC)c(O)c(OC)c1 (stereo not given) | x | x | n | n | x | x
COC(=O)CN1C(=O)N/C(=C/c2cc(Cl)c(OC)c(OC)c2)C1=O | n | n | n | n | u | 4µM
Cc1cc(C)c(C#N)c(SCc2ccccc2[N+](=O)[O-])n1 | n | n | n | n | n | 18µM
N#CCCN(/N=C/c1cccnc1)C1=NS(=O)(=O)c2ccccc21 | n | n | n | n | n | 2µM
O=C(O)CCCC(=O)Nc1ccc(Br)cc1 | n | n | n | n | n | n
CCOC(=O)C1CCCN(Cc2cc(Br)ccc2OC)C1 (stereo not given) | n | n | n | u | u | 10µM
Cc1ccc(C(OCC(C)(C)C[N+](C)(C)C)c2ccccc2)cc1 (stereo not given) | n | 8.91µM | n | 44.7µM | n | n
CCC1OC(=O)C[C@@H](O)[C@H](C)[C@@H](OC2OC(C)CC(N(C)C)C2O)[C@@H](CC=O)C[C@@H](C)C(=O)/C=C/[C@]2(C)OC2C1C (stereo not given in full) | x | x | x | n | x | x
COC(=O)CN1C(=O)[C@@H]2[C@H](C1=O)[C@@H]1CC(C(=O)OC)=C[C@@H](C(=O)OC)C3C1=C(C(=O)[C@]3(C)NC(=O)c1ccccc1)[C@@H]2C (stereo not given in full) | x | x | n | n | x | x
C=C(C)C(=O)Nc1cccc(C2=NOC3(C2)C[C@@H](C(N)=O)N(C(=O)/C=C/C=C/C)C3)c1 (stereo not given in full) | n | n | n | 31.6µM | n | x
Cc1cc(NC(=O)CCC(=O)N(CC(=O)NCC2CCCO2)c2ccc(F)c(Cl)c2)no1 (stereo not given) | x | x | n | n | x | x
COC(=O)c1ccc(CSc2nnc(Nc3ccccc3OC)s2)o1 | n | n | n | n | n | 25µM
CCCCc1ccc(NC(=S)Nc2ccc(Nc3ccc(OC)cc3)cc2)cc1 | n | n | n | u | n | 7.1µM
CC(=O)Nc1cccc(NC(=O)CSc2nnnn2Cc2ccccc2)c1 | n | n | n | n | n | 13µM
C=CCN1C(=O)C(O)(CC(=O)c2c(C)n[nH]c2C)c2cc(Br)ccc21 (stereo not given) | n | n | n | n | n | u
CCOc1cccc(C(=O)Nc2cccc(-c3nc4ncccc4o3)c2C)c1 | n | n | n | n | n | 18µM
O=C(c1ccc(C#CC2(O)CCCCC2)cc1)N1CCN(C(c2ccccc2)c2ccccc2)CC1 | u | n | n | n | n | 25µM
NC(=O)c1ccsc1NC(=O)C1CCCN1S(=O)(=O)c1ccc(Cl)cc1 (stereo not given) | n | n | n | n | n | u
Cc1cc(C)c2ccc(=S)[nH]c2n1 | n | n | n | u | u | 3.55µM
O=C(c1nc2ccccn2c1CN1CCCC(O)C1)N1CCN(C2CCCCC2)CC1 (stereo not given) | x | x | n | n | x | x
COc1cccc(C(=O)Nc2ccc(-c3nc4ccccc4o3)c(O)c2)c1 | n | n | n | n | u | u
O=C1CCCN1CCCNC(=S)Nc1ccc(Nc2ccccc2)cc1 | n | n | n | 56µM | n | 14µM
COc1ccc(NC(=O)C2CC(=O)N/C(=N/NC(=O)c3ccc(Cl)cc3)S2)cc1 (stereo not given) | n | n | n | n | u | n

Bioassay records (PubChem)
